Inconclusive results are not listed. Calls of active or inactive are those of the source. Calls come from the whole dose curve; as a rule, active = well fitted inhibition curve with a large enough effect; inconclusive = small, poorly fitted or top-dose-only effect; inactive = no such curve, though single readings can be large or run the other way.
Potency is the fitted concentration of half-maximal effect.

This assay can be described thus: InCell qHTS Assay for Inhibitors of the mTORC1 Signaling Pathway in MEF (Tsc2-/-, p53-/-) Cells: Hit Validation.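 Note: phospho-S6 Ser235/236 signal normalized to propidium iodide cell count per well; nearly all actives have a fitted effect of over 75% in size.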 The conditions noted are these: phospho-rpS6 immunofluorescence, 24 h; activity change, negative = inhibition: at 38.3 µM (top of the series). (In general: qHTS replaces the single test concentration by a dilution series.)
Regarding `Cc1cccc(CSc2cn(CC(=O)N3CCCCCC3)c3ccccc23)c1`, the activity change, negative = inhibition was -100%.

In the case of `COc1ccc(C(=O)c2sc(Nc3ccccc3)nc2N)cc1`, the activity change, negative = inhibition was -100%.

As for `CC(=O)C1=C(c2ccc(Cl)c(Cl)c2)N(C(C)=O)n2c(C)nnc2S1`, the Potency is 7.36 µM (active).

For the compound `COc1ccc2cc(CNc3ccccc3)c(=O)n(CC(=O)Nc3ccc(C)cc3C)c2c1`, the activity change, negative = inhibition is -13.3%.

As to `CCC(C)S(=O)(=O)c1oc(-c2cccs2)nc1S(=O)(=O)c1ccccc1` (configuration not stated), the Potency is 1.17 µM (active).

As for `CC(C)CCNc1nc(Nc2ccccc2)c2cnn(C)c2n1`, the activity change, negative = inhibition is -100%.

For the compound `CC(C)(C)c1ccc(S(=O)(=O)N2CCC(c3ccncc3)CC2)cc1`, the activity change, negative = inhibition is -29.8%.

As to `CCc1ccc2ncc(S(=O)(=O)c3ccc(Cl)cc3)c(N3CCN(CC)CC3)c2c1`, the activity change, negative = inhibition was -100%.

Take `CCOC(=O)CSc1nc2cc3c(cc2c(=O)n1CCCCCC(=O)NCc1ccc2c(c1)OCO2)OCO3`: the activity change, negative = inhibition was -100%.

In the case of `Cc1nn(C(C)C(=O)NC2CCCCC2)c(=O)c2c1sc1ccccc12` (configuration not stated), the activity change, negative = inhibition is -100%.

`CCCCNC(=O)c1ccc2c(c1)N=C(CC)c1ccccc1S2`: the activity change, negative = inhibition is -16%.

Regarding `CCOc1ccccc1NC(=O)CSc1cc(=O)n(CC)c2ccccc12`, the activity change, negative = inhibition was -100%.

With `Cc1cc(C)cc(NC(=O)c2cnn(-c3ccc(C)c(C)c3)c2C2CCNCC2)c1`, the activity change, negative = inhibition was -19.5%.

In the case of `COc1cc(C2CC(=O)Nc3cc4c(cc32)OCCO4)cc(Br)c1OC` (configuration not stated), the activity change, negative = inhibition was -100%.

On to `Cc1ccc(S(=O)(=O)c2nnn3c2nc(NC2CCCCC2)c2sccc23)cc1C`, for which the activity change, negative = inhibition was -100%.

In the case of `O=C(NCc1ccc(Cl)cc1)C(=O)NCC(c1cccs1)S(=O)(=O)c1ccc(Cl)cc1` (configuration not stated), the activity change, negative = inhibition was -100%.

With `CCCC1=Nc2cc(C(=O)NCCOC)ccc2Sc2ccccc21`, the activity change, negative = inhibition was -100%.

For `O=S(=O)(NCC(c1ccco1)N1CCN(c2ccc(F)cc2)CC1)c1ccccc1` (configuration not stated), the activity change, negative = inhibition is -100%.

Turning to `O=C(CCCn1ccc2cc(S(=O)(=O)N3CCCC3)ccc21)NCc1ccc(Cl)cc1`, the activity change, negative = inhibition is -100%.

On to `CCCN1C(=O)C(Cc2nc3ccccc3c(=O)n2CC)c2cc(Br)ccc21` (configuration not stated), for which the activity change, negative = inhibition was -100%.

With `CCN1CCN(c2ccc(NS(=O)(=O)c3c(C)nc4sccn4c3=O)cc2Cl)CC1`, the activity change, negative = inhibition is -100%.

Regarding `CCOC(=O)c1ccc2ncc(C(=O)OCC)c(NCCc3ccc(OC)c(OC)c3)c2c1`, the activity change, negative = inhibition was -100%.

For `Cc1cccc(N(CC(=O)NCCSc2ccc(Cl)cc2)S(=O)(=O)c2ccccc2)c1C`, the activity change, negative = inhibition was -100%.

As for `Cc1ccc(CN2C(=O)c3ccccc3Sc3ccc(C(=O)NCCCN4CCOCC4)cc32)cc1`, the activity change, negative = inhibition is -100%.

Turning to `O=C(CCn1cnc2onc(-c3ccc(F)cc3)c2c1=O)Nc1ccc(F)c(Cl)c1`, the activity change, negative = inhibition was -100%.

As for `CCOC(=O)c1c(NC(=O)c2nc(S(C)(=O)=O)ncc2Cl)sc(C(C)=O)c1C`, the Potency was 3.69 µM (active).

In the case of `Cn1nnnc1SCCCNCc1ccccc1OCc1ccc(Cl)cc1`, the activity change, negative = inhibition is -12.8%.

As to `COc1cc(OC)cc(C(=O)NCCc2csc(-c3cccc(C)c3)n2)c1`, the activity change, negative = inhibition came out at 1.72%.

As for `CCOC(=O)C(Cc1c[nH]c2ccccc12)NC(=O)COc1ccc(Cl)cc1` (configuration not stated), the activity change, negative = inhibition is -100%.

For the compound `CN(C(=O)CSc1nc2ccc(NC(=O)COc3ccc(F)cc3)cc2s1)c1ccccc1`, the activity change, negative = inhibition is -100%.

For the compound `COc1ccc(S(=O)(=O)NCCc2csc3nc(-c4ccc(Cl)cc4)nn23)cc1C`, the activity change, negative = inhibition was -100%.

Regarding `Cc1cccc(N2CCN(C(=O)c3ccc(CS(=O)c4cccc(Cl)c4)o3)CC2)c1C` (configuration not stated), the activity change, negative = inhibition is -17.3%.

As for `Cc1ccc(Nc2nnc(-c3ccc(C)c(S(=O)(=O)N4CCOCC4)c3)c3ccccc23)c(C)c1`, the activity change, negative = inhibition was -100%.

`O=C(NCC(c1cccs1)S(=O)(=O)c1cccs1)c1ccccc1` (configuration not stated): the activity change, negative = inhibition is -100%.

As for `Cc1ccc(C(=O)c2cn(CC(=O)NCc3ccccc3Cl)c3nc(C)ccc3c2=O)cc1`, the activity change, negative = inhibition is -100%.

On to `Cc1c(C(=O)Nc2ccc(F)cc2F)nnn1-c1ccccc1Br`, for which the activity change, negative = inhibition was -100%.

As to `CCS(=O)(=O)c1ncc(Cl)c(C(=O)NCc2ccc(OC)cc2)n1`, the Potency was 4.65 µM (active).

The record behind these values is PubChem BioAssay AID651791 (National Center for Advancing Translational Sciences (NCATS), 2012).
